Calls of active or inactive are those of the source.
Assays:
[1] = small molecules captured by biotinylated probe aFSTL3 – biochemical, small-molecule microarray, fluorescence 635/667, stem cell growth factor project, primary screen (AID 1064); conditions: higher = more signal;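 further: measures binding of the biotinylated anti-FSTL3 antibody to printed compounds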
[2] = binders from COS7 lysate, DM2A8 probe, primary screen, torsin A project, cell lysate, small-molecule microarray, fluorescence 635/667 (AID 1065); conditions: higher = more signal, COS7 lysate expressing mutant human TOR1A
[3] = small molecules captured by biotinylated probe aFGF2 – biochemical, small-molecule microarray, fluorescence 635/667, stem cell growth factor project, primary screen (AID 1067); conditions: higher = more signal;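 further: measures binding of biotinylated aFGF2 protein to printed compounds on slides; z-score merges feature fluorescence and signal-to-noise across triplicate slides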
[4] = small molecules captured by biotinylated probe aFGF10 – biochemical, small-molecule microarray, fluorescence 635/667, stem cell growth factor project, primary screen (AID 1071); conditions: higher = more signal;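 further: score merges 667 nm spot intensity and signal to noise from triplicate slides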
[5] = biological target: Neurogenic locus notch homolog protein 2 (Homo sapiens) (UniProt Q04721); test: small molecules binding Notch2 protein – biochemical, small-molecule microarray, 635 nm fluorescence, stem cell growth factors, primary screen (AID 1073); conditions: higher = more signal
[6] = biological target: Pro-neuregulin-1, membrane-bound isoform (Homo sapiens) (UniProt Q02297); test: small molecules binding neuregulin-1 protein – biochemical, small-molecule microarray, fluorescence 635/667, psychiatric disease protein project, primary screen (AID 1075); conditions: NRG1 binding, 635 nm fluorescence, higher = more signal;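 further: score combines 667 nm spot fluorescence with signal to noise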
[7] = test system: Neuregulin-1 EGF-like domain; test: small molecules binding NRG1 EGF domain – biochemical, small-molecule microarray, 635 nm fluorescence, primary screen (AID 1081); conditions: higher = more signal;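 further: binding of the protein to compounds printed on small-molecule microarray slides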
[8] = FRG1 expression reporter modulators in myotubes – cell-based, C2C12 myotubes, firefly/Renilla luciferase, luminescence, FRG1 inhibition for FSHD, primary screen (AID 1084); conditions: FRG1 promoter luciferase, higher = more signal, called active from +8 up or from −8 down
[9] = small molecules captured by biotinylated probe aFST – biochemical, small-molecule microarray, fluorescence 635/667, stem cell growth factor project, primary screen (AID 1086); conditions: higher = more signal;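 further: score merges 667 nm fluorescence with signal-to-noise of each printed compound spot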
[10] = binders of probe aHhip on microarray, primary screen, stem cell growth factor project, biochemical, small-molecule microarray, fluorescence 635/667 (AID 1087); conditions: higher = more signal;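 further: score merges spot fluorescence at 667nm with spot signal to noise ratio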
[11] = test system: PRMT1 (protein arginine N-methyltransferase 1); test: small molecules binding arginine methyltransferase PRMT1 – biochemical, small-molecule microarray, 635 nm fluorescence, primary screen (AID 1088); conditions: higher = more signal;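 further: binding of Prmt1 protein to compounds spotted on small-molecule microarray slides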
[12] = growth effects on S. cerevisiae YJM789 – YJM789 clinical isolate, OD600, 24 h, basal, primary screen (AID 1089); conditions: higher = more signal, called active from +8 up or from −8 down;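 further: growth of clinical yeast isolate S. cerevisiae YJM 789 seeded 1000 cells per well; test concentration not given here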
[13] = S. pombe growth modifiers, basal conditions – strain 972, OD600, 24 h, no modulator, primary screen (AID 1090);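 further: basal condition with compound alone and no growth modifier present; test concentration not given here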; conditions: S. pombe 972 growth, higher = more signal, called active from +8 up or from −8 down
[14] = budding yeast growth modifiers under rapamycin – strain BY4716, OD600, 96 h, primary screen (AID 1091); further: test concentration not given here; conditions: S. cerevisiae BY4716 + rapamycin, higher = more signal, called active from +8 up or from −8 down
[15] = biological target: Torsin-1A-interacting protein 2 (Homo sapiens) (UniProt Q8NFQ8); test: small molecules binding lysate-expressed LULL1 – cell lysate, human LULL1 lysate, 635/667 nm fluorescence, primary screen (AID 1092); conditions: small-molecule microarray, hLULL1 lysate binding, 635 nm fluorescence; higher = more signal;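 further: probe is lysate of COS7 cells overexpressing human LULL1; score merges per-feature 667 nm fluorescence with signal-to-noise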
[16] = optical density change of DRC41 E. coli – strain DRC41, OD650, 24 h, E. coli filamentation project, primary screen (AID 1093);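 further: MC1000 strain lacking acrAB efflux and sulA so SOS filamentation is blocked; test concentration not given here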; conditions: E. coli DRC41 growth, higher = more signal, called active from +8 up or from −8 down
[17] = probe aLefty2 binding to arrayed compounds – biochemical, biotinylated probe, 635/667 nm fluorescence, primary screen (AID 1094); conditions: small-molecule microarray, higher = more signal;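 further: score merges spot fluorescence near 667 nm with spot signal-to-noise ratio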
[18] = test system: Noggin (protein binding on small-molecule microarray); test: small molecules binding Noggin protein – biochemical, 635/667 nm fluorescence, primary screen (AID 1095); conditions: 635 nm fluorescence, higher = more signal;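 further: score merges 667 nm feature fluorescence with signal to noise over triplicate slides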
[19] = biological target: Neurogenic locus notch homolog protein 3 (Homo sapiens) (UniProt Q9UM47); test: small molecules binding NOTCH3 protein – biochemical, 635/667 nm fluorescence, primary screen (AID 1096); conditions: small-molecule microarray, 635 nm fluorescence, higher = more signal
[20] = probe aEGFR binding to arrayed compounds – biochemical, biotinylated probe, 635/667 nm fluorescence, primary screen (AID 1097); conditions: small-molecule microarray, higher = more signal;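 further: probe is a biotinylated anti-EGFR antibody binding compounds printed on slides; score combines fluorescence near 667 nm and signal to noise of each spot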

Chain of Torsin-1A-interacting protein 2 (Homo sapiens) (Q8NFQ8 whole entry, looked up): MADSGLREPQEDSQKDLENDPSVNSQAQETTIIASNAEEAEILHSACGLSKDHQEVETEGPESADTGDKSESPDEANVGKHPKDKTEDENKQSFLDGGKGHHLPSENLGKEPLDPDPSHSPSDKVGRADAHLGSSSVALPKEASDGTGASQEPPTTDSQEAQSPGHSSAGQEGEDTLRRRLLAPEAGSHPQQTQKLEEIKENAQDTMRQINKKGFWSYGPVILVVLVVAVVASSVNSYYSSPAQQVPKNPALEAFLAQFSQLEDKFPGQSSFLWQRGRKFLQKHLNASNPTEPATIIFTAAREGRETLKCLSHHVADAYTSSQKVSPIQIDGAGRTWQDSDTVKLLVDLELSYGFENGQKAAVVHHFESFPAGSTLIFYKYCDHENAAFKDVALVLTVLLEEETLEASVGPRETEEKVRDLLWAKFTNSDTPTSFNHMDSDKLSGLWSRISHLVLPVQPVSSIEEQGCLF
Chain of Pro-neuregulin-1, membrane-bound isoform (Homo sapiens) (Q02297 whole entry, looked up, the tested form may be a part, canonical isoform): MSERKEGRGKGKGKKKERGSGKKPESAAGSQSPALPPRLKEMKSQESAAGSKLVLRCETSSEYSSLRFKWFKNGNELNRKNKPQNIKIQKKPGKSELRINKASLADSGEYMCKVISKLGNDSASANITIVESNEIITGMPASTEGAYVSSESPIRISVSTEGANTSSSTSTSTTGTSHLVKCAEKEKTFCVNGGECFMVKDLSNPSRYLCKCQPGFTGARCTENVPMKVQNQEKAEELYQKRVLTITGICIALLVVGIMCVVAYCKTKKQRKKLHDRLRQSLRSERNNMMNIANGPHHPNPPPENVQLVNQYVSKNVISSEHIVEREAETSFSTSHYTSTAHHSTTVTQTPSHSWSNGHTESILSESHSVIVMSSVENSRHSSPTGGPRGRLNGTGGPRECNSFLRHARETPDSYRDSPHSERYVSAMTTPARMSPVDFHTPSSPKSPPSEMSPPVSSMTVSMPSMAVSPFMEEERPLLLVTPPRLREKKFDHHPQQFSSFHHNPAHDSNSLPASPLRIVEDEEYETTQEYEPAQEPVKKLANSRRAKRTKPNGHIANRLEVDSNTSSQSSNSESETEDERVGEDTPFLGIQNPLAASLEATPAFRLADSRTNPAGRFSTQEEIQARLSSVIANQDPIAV
Chain of Neurogenic locus notch homolog protein 3 (Homo sapiens) (Q9UM47 whole entry, looked up): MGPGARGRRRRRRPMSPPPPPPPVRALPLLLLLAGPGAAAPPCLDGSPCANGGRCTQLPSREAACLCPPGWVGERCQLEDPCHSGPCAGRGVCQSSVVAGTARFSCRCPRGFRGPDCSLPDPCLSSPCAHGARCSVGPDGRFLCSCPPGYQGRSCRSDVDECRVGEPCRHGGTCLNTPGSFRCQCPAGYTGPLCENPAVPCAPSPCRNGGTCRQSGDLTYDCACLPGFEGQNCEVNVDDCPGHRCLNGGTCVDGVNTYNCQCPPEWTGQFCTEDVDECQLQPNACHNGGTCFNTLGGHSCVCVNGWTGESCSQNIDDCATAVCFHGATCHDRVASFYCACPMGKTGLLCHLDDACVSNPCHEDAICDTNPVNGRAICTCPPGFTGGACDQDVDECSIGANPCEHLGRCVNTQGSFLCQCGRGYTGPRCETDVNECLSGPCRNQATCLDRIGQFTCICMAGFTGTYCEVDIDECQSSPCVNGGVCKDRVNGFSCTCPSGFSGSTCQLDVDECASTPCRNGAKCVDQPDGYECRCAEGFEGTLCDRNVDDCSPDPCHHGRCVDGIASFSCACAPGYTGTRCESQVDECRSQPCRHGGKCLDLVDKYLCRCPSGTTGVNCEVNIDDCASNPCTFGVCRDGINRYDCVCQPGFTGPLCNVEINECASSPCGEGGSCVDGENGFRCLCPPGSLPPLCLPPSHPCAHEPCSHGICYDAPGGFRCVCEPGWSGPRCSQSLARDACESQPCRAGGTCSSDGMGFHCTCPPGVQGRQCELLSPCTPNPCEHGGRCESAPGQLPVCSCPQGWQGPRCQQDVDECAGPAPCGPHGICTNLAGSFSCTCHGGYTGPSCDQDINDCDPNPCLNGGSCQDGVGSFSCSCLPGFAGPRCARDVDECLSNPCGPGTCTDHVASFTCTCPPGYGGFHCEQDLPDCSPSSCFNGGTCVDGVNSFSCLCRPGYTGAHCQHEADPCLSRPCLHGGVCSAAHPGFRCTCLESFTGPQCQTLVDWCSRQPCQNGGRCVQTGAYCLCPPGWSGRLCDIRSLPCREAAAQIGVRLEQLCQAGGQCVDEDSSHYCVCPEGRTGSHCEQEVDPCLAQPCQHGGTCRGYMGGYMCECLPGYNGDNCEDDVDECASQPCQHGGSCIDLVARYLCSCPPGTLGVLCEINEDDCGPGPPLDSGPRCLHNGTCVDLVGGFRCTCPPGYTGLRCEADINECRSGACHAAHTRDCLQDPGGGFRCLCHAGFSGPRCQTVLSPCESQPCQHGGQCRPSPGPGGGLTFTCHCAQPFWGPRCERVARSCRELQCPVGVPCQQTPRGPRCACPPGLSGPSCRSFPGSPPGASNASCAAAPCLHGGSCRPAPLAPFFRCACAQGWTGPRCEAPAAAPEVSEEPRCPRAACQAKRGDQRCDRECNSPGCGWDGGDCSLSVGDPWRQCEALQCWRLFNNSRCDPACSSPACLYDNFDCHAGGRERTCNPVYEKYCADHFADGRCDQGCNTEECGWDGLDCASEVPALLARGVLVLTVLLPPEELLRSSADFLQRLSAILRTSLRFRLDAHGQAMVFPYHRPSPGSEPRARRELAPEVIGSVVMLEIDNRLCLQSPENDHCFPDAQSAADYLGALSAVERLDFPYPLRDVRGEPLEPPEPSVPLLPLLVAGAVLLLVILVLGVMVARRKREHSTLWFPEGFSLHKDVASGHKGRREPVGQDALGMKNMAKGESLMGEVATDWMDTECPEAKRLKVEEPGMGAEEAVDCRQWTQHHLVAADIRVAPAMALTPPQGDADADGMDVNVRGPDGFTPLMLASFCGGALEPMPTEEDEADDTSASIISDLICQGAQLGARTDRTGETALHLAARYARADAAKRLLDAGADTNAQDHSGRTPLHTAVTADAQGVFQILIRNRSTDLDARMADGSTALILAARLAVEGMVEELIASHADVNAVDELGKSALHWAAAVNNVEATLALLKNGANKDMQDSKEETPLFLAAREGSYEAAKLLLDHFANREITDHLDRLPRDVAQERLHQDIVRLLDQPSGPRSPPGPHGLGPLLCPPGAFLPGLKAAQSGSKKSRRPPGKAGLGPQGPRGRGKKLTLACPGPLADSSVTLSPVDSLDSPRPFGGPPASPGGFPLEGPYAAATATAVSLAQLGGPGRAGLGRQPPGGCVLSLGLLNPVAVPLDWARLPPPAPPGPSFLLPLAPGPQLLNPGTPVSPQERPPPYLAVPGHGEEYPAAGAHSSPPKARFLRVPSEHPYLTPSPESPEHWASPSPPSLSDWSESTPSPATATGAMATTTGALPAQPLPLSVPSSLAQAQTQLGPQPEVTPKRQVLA

Row | SMILES | composite z-score [1] | composite z-score [2] | composite z-score [3] | composite z-score [4] | composite z-score [5] | composite z-score [6] | composite z-score [7] | z-score [8] | composite z-score [9] | composite z-score [10] | composite z-score [11] | z-score [12] | z-score [13] | z-score [14] | composite z-score [15] | z-score [16] | composite z-score [17] | composite z-score [18] | composite z-score [19] | composite z-score [20]
1 | NC(=O)N1C(=O)C2C(C1=O)C1C=C(CCCO)C2C(c2cccs2)N1Cc1cc2c(cc1Br)OCO2 (stereo not given) | -0.137 | 0.314 | -0.0036 | 0.0276 | 0.0449 | 0.453 | 1.16 | -1.85 (inactive) | 0.117 | -0.0645 | 0.0811 | -1.75 (inactive) | -0.498 (inactive) | -1.79 (inactive) | 1.84 | 0.263 (inactive) | -0.0362 | 0.0233 | 0.508 | -0.0978
2 | CCOC(=O)[C@@H]1[C@@H]2C(=O)N(CC)C(=O)[C@@H]2C[C@@H]1Sc1ccccc1 | -0.528 | 1.04 | 0.0308 | 0.712 | 1.39 | 0.354 | 1.33 | -1.02 (inactive) | 0.731 | -0.226 | 0.814 | -0.624 (inactive) | 0.792 (inactive) | 2.66 (inactive) | 1.69 | 0.0399 (inactive) | -0.0632 | -0.132 | 0.722 | 0.113
3 | C=CCNC(=O)[C@@H]1[C@H]2C(=O)O[C@H](c3ccccc3)[C@H](c3ccccc3)N2[C@H](c2ccccc2OCCO)[C@@]12C(=O)N(C(=O)OCCOC)c1ccc(C#CC3=CCCCC3)cc12 | -0.0809 | 0.683 | 0.0496 | 0.586 | -0.0189 | 0.457 | 1.2 | -1.11 (inactive) | 0.206 | -0.178 | 1.54 | 0.363 (inactive) | -0.0834 (inactive) | 3.14 (inactive) | 2.31 | 0.906 (inactive) | -0.205 | 1.34 | 1.15 | -0.0435
4 | CC(CO)N1C(=O)[C@@H]2C3C(=O)OCCC/C=C\[C@H]3OC23C=CCN(Cn2nnc4ccccc42)C(=O)[C@@H]13 (stereo not given in full) | -0.185 | -0.469 | -0.107 | 0.285 | -0.722 | 1.7 | 1.34 | -1.11 (inactive) | -0.161 | 0.21 | -1.18 | 0.216 (inactive) | -0.152 (inactive) | -0.637 (inactive) | -1.1 | 0.333 (inactive) | -0.198 | -0.254 | 0.219 | -0.152
5 | CCOC(=O)C[C@H]1[C@H](OC(=O)Cc2ccc3c(c2)OCO3)[C@@H](NC(=O)Cc2ccc(OC)cc2)c2cc(OCCCO)ccc2N1C(=O)c1ccccc1 | -0.244 | 0.188 | -0.11 | 0.494 | 0.608 | 0.416 | 0.436 | -1.38 (inactive) | 0.447 | -0.353 | 1.26 | -0.13 (inactive) | 0.0145 (inactive) | 0.234 (inactive) | 1.37 | 1.26 (inactive) | -0.0846 | 0.0653 | 0.608 | 0.0032
6 | CCOC(=O)C1=CC[C@@H](c2cc(Cl)ccc2Cl)N(S(=O)(=O)c2ccc(C)cc2)[C@H]1c1ccc(OC)cc1 | 0.522 | 0.0025 | 0.259 | 0.582 | 0.147 | -0.362 | 0.13 | -1.69 (inactive) | 0.623 | 0.082 | -0.393 | 1.31 (inactive) | 2.17 (inactive) | 1.43 (inactive) | 0.506 | -0.0891 (inactive) | 0.754 | -0.546 | -0.329 | 0.379
7 | C=CCOC(=O)[C@@H]1[C@H]2C(=O)O[C@H](c3ccccc3)[C@H](c3ccccc3)N2[C@H](c2ccc(OCCOC(=O)[C@H]3C[C@H]4C(=O)N[C@@H](CCCC[N+](C)(C)C)C(=O)N4[C@H]3c3ccc(O)cc3)cc2)[C@@]12C(=O)Nc1ccc(I)cc12 | -0.42 | 1.1 | -0.0569 | 0.528 | 1.18 | 1.31 | 1.37 | 0.369 (inactive) | 0.208 | -0.138 | 1.53 | 1.86 (inactive) | 1.49 (inactive) | 4.28 (inactive) | 2.64 | -0.0021 (inactive) | -0.126 | 1.94 | 1.05 | -0.027
8 | COC(=O)[C@@]1(Cc2ccccc2)[C@H]2c3cc(C(=O)N4CCCC4)n(Cc4ccsc4Br)c3C[C@H]2CN1C(=O)c1ccccc1 | 0.166 | -0.411 | 0.281 | 0.682 | 1.72 | 1.46 | 1.18 | -0.444 (inactive) | 1.51 | 0.155 | 0.12 | 0.333 (inactive) | 1.22 (inactive) | 1.35 (inactive) | 3.43 | -0.575 (inactive) | 0.41 | -0.142 | 1.05 | 0.272
9 | COc1ccc(C(O)C2C=CC3C(=O)N(C)C(=O)C3N2N2CCCCC2)cc1 (stereo not given) | -0.162 | 1.42 | 0.213 | 1 | 1.65 | 1.61 | 1.38 | 1.51 (inactive) | 0.201 | -0.283 | 0.973 | -0.186 (inactive) | -0.275 (inactive) | -0.0667 (inactive) | 2.83 | -0.454 (inactive) | 0.311 | 0.158 | 0.871 | 0.0961
10 | Cc1ccc(F)cc1S(=O)(=O)N[C@@H]1CCN(Cc2ccc(Oc3ccccc3)cc2)C1 | -0.191 | 0.45 | -0.144 | -0.3 | -0.155 | 0.0412 | -0.014 | -1.9 (inactive) | 0.0111 | -0.34 | -0.434 | -21.2 (active) | -21.4 (active) | -3.22 (inactive) | -0.367 | -14.1 (active) | -0.0073 | 0.966 | 0.551 | -0.0953
